Laboratory results published in PMC7862700, “An all-to-all approach to the identification of sequence-specific readers for epigenetic DNA modifications on cytosine”.

Columns and labels:
Experiment in all cases: DAPPL (digital affinity profiling via proximity ligation, sequencing); 10 mM Tris-HCl pH 7.5, 50 mM NaCl, 1 mM DTT, 4% glycerol, room temperature, 30 min; GST-TFs on glutathione beads, 16-mer random dsDNA library, 0.1% formaldehyde crosslink after washing; high values mean tight binding
FEV = molecular target: T1, FEV (Homo sapiens, UniProt Q99581 1-238); settings: protein: recombinant; tags: N-terminal GST; dsDNA, one strand shown
T1 sequence: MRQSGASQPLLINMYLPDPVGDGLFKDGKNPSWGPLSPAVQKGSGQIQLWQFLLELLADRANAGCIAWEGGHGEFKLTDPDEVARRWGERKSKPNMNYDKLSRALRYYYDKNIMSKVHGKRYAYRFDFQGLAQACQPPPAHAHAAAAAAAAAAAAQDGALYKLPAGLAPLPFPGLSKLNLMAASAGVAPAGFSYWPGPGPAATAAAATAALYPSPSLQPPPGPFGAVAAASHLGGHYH
Method in brief: (§1)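 Pools were built from human transcription factors expressed in yeast as GST fusions, captured on glutathione beads and DNA-barcoded, along with a tag-only sample. Incubation with 200 nmole of a 16-mer random double-stranded DNA library lasted 30 min at room temperature in Tris/NaCl/DTT/glycerol buffer, and was followed by washing, 0.1% formaldehyde crosslinking, proximity ligation, PCR amplification and Illumina NextSeq500 sequencing. Binding signal is the quotient of each hexamer's read frequency for a factor and its frequency for the tag-only sample.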

ETV5 = ETV5 (Homo sapiens, UniProt P41161 1-510); settings: protein: recombinant; tags: N-terminal GST; dsDNA, one strand shown
Method in brief: as §1

HSF1 = HSF1 (Homo sapiens, UniProt Q00613 1-529); settings: protein: recombinant; tags: N-terminal GST; chain copies: 3; dsDNA, one strand shown
Method in brief: as §1

SPIC = molecular target: T2, SPIC (Homo sapiens, UniProt Q8N5J4 1-248); settings: protein: recombinant; tags: N-terminal GST; dsDNA, one strand shown
T2 sequence: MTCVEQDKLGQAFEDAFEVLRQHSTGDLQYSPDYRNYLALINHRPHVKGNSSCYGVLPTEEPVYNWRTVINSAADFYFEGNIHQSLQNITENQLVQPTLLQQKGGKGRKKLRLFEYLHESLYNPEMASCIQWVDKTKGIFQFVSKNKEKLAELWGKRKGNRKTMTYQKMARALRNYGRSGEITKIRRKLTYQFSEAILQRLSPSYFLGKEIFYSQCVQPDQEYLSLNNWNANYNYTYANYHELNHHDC
Method in brief: as §1

ELF4 = ELF4 (Homo sapiens, UniProt Q99607 1-663); settings: protein: recombinant; tags: N-terminal GST; dsDNA, one strand shown
Method in brief: as §1

ELK4 = molecular target: T3, ELK4 (Homo sapiens, UniProt P28324-2 1-405); settings: protein: recombinant; tags: N-terminal GST; dsDNA, one strand shown
T3 sequence: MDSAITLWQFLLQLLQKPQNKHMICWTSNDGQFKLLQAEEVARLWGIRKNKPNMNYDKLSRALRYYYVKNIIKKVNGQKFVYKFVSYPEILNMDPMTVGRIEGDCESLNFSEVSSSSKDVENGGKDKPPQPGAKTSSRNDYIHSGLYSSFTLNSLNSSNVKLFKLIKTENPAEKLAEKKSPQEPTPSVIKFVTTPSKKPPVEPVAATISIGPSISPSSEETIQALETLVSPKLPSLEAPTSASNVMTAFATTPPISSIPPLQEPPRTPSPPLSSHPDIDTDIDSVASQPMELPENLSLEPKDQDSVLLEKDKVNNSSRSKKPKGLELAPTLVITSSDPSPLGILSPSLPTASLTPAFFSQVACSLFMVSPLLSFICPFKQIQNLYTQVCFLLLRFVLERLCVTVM
Method in brief: as §1

ETV2 = molecular target: T4, ETV2 (Homo sapiens, UniProt O00321 1-342); settings: protein: recombinant; tags: N-terminal GST; dsDNA, one strand shown
T4 sequence: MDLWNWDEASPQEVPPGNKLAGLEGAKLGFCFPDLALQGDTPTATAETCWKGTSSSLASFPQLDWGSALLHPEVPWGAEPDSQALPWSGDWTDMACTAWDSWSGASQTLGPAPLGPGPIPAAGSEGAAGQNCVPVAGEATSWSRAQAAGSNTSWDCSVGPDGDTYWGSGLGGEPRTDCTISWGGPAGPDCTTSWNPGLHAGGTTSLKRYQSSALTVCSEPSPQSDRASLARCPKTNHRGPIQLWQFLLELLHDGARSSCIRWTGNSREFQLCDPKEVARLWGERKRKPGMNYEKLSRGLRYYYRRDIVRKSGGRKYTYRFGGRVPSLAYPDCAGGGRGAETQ
Method in brief: as §1

ELF3 = molecular target: T5, ELF3 (Homo sapiens, UniProt P78545 1-371); settings: protein: recombinant; tags: N-terminal GST; dsDNA, one strand shown
T5 sequence: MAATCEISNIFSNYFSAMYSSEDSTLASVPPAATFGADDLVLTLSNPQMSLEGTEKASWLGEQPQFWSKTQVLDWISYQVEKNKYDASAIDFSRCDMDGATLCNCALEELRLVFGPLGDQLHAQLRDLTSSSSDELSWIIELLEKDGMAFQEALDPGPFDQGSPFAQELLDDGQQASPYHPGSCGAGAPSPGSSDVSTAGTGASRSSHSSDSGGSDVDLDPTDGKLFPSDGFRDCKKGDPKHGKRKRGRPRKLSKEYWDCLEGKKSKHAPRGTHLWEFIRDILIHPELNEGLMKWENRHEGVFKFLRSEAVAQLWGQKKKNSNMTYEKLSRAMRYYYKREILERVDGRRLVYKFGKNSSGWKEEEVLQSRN
Method in brief: as §1

CRX = CRX (Homo sapiens, UniProt O43186 1-299); settings: protein: recombinant; tags: N-terminal GST; dsDNA, one strand shown
Method in brief: as §1

ETV1 = ETV1 (Homo sapiens, UniProt P50549 1-477); settings: protein: recombinant; tags: N-terminal GST; dsDNA, one strand shown
Method in brief: as §1

ERF = molecular target: T6, ERF (Homo sapiens, UniProt P50548 1-548); settings: protein: recombinant; tags: N-terminal GST; dsDNA, one strand shown
T6 sequence: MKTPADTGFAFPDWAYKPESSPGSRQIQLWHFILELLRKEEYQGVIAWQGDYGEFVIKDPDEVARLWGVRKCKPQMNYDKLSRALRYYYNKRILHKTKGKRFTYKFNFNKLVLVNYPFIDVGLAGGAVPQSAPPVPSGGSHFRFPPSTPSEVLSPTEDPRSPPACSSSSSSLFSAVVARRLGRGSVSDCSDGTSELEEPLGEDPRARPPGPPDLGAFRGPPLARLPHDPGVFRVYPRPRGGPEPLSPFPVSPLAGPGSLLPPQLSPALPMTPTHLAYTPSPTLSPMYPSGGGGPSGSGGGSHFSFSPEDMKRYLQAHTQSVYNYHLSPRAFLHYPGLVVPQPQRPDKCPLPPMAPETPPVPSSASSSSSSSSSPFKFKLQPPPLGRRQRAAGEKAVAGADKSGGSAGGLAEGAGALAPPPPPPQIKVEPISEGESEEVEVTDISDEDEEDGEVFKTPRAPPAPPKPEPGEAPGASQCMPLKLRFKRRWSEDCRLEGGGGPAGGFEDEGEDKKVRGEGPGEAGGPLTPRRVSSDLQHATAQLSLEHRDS
Method in brief: as §1

ETV3L = molecular target: T7, ETV3L (Homo sapiens, UniProt Q6ZN32 1-361); settings: protein: recombinant; tags: N-terminal GST; dsDNA, one strand shown
T7 sequence: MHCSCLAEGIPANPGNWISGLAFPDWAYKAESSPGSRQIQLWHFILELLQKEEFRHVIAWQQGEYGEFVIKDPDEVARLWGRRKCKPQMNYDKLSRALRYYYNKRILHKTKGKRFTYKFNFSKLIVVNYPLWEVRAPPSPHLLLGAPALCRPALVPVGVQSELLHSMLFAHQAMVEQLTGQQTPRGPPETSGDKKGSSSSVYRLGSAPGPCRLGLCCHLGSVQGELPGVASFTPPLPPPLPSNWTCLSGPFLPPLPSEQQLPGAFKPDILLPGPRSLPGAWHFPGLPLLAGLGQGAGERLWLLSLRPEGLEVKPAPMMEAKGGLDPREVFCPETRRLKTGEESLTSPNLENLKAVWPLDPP
Method in brief: as §1

ETS2 = molecular target: T8, ETS2 (Homo sapiens, UniProt P15036 1-469); settings: protein: recombinant; tags: N-terminal GST; dsDNA, one strand shown
T8 sequence: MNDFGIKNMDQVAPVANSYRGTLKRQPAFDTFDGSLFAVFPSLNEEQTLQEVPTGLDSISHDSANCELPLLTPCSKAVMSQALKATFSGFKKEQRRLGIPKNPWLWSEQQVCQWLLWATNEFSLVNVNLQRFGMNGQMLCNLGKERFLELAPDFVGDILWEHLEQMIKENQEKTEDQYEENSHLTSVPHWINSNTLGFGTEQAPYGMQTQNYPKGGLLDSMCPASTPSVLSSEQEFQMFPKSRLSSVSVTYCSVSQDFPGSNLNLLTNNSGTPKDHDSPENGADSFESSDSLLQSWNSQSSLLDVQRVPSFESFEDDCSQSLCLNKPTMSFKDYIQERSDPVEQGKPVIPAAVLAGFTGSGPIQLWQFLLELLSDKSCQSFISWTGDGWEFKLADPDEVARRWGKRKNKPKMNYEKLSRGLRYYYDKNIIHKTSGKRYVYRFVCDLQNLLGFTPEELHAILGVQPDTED
Method in brief: as §1

SPDEF = molecular target: T9, SPDEF (Homo sapiens, UniProt O95238 1-335); settings: protein: recombinant; tags: N-terminal GST; dsDNA, one strand shown
T9 sequence: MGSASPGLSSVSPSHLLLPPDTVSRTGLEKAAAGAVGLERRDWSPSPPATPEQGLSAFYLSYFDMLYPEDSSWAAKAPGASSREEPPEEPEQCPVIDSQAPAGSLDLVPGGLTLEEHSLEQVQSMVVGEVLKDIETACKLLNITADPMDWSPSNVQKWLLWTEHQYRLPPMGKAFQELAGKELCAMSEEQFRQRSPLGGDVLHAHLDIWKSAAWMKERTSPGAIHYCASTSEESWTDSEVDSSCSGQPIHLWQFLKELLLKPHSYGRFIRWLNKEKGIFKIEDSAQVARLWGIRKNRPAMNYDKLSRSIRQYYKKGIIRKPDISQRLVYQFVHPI
Method in brief: as §1

ETV7 = molecular target: T10, ETV7 (Homo sapiens, UniProt Q9Y603 1-341); settings: protein: recombinant; tags: N-terminal GST; dsDNA, one strand shown
T10 sequence: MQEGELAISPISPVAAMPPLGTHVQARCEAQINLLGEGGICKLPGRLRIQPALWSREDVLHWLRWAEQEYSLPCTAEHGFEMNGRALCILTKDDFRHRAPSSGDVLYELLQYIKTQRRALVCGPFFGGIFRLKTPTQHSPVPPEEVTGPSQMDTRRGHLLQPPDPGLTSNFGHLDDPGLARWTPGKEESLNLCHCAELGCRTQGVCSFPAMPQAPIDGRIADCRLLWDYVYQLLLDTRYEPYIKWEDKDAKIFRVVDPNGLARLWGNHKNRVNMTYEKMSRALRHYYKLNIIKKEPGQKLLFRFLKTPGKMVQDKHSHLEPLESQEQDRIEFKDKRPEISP
Method in brief: as §1

ELF5 = molecular target: T11, ELF5 (Homo sapiens, UniProt Q9UKW6-2 1-255); settings: protein: recombinant; tags: N-terminal GST; dsDNA, one strand shown
T11 sequence: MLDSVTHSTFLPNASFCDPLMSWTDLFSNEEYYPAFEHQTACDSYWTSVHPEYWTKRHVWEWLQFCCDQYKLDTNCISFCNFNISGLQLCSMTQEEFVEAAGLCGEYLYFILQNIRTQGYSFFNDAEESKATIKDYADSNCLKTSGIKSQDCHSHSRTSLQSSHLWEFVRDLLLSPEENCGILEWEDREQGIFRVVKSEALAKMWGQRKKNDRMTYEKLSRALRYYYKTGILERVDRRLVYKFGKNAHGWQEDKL
Method in brief: as §1

ETV3 = molecular target: T12, ETV3 (Homo sapiens, UniProt P41162-2 1-143); settings: protein: recombinant; tags: N-terminal GST; dsDNA, one strand shown
T12 sequence: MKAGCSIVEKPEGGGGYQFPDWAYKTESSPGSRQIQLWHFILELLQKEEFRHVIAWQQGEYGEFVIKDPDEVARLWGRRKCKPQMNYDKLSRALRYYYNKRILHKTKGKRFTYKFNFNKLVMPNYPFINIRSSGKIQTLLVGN
Method in brief: as §1

ETV6 = ETV6 (Homo sapiens, UniProt P41212 1-452); settings: protein: recombinant; tags: N-terminal GST; dsDNA, one strand shown
Method in brief: as §1

Sequence of CRX (O43186 whole entry): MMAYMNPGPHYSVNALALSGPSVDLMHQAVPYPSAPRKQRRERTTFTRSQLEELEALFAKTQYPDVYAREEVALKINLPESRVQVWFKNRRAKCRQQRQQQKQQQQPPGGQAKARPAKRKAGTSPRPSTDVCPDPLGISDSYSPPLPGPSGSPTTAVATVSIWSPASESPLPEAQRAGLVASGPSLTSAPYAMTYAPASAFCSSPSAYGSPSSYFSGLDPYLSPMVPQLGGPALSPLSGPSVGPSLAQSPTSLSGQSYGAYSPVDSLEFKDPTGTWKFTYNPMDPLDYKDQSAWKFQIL
Sequence of ETV6 (P41212 whole entry): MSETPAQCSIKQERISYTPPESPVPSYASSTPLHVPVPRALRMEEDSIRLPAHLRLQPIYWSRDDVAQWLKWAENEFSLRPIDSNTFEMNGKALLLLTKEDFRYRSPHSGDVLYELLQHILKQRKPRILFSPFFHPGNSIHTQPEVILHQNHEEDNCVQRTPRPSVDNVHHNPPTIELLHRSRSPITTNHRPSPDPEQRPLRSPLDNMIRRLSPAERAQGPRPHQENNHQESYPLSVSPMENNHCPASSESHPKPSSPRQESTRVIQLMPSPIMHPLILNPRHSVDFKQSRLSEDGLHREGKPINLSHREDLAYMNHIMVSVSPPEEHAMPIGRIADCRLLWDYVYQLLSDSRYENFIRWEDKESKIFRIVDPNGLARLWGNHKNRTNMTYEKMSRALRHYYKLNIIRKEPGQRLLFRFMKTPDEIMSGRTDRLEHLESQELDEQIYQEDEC
Sequence of ELF4 (Q99607 whole entry): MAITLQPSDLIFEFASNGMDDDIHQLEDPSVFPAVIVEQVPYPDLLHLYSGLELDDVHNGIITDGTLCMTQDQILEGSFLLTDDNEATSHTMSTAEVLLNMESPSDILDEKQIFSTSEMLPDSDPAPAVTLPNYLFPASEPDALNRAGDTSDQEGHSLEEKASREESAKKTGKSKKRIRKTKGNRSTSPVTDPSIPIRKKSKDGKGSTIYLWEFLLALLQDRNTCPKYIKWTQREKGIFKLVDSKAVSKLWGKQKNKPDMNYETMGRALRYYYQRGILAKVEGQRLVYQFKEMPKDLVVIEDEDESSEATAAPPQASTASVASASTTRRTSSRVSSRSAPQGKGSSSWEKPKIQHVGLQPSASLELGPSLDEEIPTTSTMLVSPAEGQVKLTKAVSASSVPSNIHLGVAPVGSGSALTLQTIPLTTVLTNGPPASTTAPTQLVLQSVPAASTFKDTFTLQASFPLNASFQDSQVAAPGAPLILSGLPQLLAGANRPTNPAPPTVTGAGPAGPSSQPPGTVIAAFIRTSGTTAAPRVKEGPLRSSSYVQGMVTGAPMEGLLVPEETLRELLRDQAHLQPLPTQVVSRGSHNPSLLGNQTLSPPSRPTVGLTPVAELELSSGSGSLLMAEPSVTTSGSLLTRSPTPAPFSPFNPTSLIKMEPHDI
Sequence of HSF1 (Q00613 whole entry): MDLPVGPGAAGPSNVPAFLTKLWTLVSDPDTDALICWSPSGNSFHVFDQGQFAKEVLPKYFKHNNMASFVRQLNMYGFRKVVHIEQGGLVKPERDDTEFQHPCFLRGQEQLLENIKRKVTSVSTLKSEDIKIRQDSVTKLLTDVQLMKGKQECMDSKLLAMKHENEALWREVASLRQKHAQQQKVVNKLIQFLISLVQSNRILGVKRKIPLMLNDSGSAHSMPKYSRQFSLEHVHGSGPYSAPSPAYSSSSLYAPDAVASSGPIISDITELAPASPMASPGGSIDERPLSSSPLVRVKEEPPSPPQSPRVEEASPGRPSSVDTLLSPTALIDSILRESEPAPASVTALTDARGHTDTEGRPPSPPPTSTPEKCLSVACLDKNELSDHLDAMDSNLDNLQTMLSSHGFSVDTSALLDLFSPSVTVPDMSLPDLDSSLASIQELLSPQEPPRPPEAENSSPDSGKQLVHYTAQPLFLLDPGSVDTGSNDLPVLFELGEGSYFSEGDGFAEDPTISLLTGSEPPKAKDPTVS
Sequence of ETV5 (P41161 whole entry): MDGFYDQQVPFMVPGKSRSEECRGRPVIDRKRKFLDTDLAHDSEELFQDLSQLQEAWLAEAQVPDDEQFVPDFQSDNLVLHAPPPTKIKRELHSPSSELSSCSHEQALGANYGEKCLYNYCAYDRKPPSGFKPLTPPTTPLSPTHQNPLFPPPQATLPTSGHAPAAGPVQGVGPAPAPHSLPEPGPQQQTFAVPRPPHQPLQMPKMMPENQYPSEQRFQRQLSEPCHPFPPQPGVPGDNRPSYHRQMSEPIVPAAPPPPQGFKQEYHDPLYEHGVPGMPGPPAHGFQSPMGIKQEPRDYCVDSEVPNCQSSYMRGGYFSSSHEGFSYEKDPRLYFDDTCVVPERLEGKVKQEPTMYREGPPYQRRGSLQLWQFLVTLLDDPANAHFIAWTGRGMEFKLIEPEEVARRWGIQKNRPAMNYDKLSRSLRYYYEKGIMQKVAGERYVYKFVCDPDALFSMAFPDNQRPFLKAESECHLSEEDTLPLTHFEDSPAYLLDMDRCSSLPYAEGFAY
Sequence of ETV1 (P50549 whole entry): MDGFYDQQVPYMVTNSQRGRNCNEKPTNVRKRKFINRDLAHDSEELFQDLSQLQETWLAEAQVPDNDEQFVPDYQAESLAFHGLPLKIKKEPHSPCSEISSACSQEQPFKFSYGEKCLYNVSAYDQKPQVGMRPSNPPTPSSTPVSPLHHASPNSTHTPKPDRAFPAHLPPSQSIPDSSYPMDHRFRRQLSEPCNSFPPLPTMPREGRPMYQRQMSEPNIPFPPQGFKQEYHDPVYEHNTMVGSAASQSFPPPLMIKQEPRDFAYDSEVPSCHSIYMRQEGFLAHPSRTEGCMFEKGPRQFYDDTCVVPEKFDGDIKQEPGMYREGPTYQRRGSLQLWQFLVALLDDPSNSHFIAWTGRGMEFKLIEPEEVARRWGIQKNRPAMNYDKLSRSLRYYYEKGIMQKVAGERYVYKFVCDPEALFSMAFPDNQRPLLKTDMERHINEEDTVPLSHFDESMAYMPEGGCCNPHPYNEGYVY

## TCGCCT
FEV
  binding signal: 1.28 fold enrichment (6-mer frequency, TF over GST control)
ETV5
  binding signal: 1.3 fold enrichment (6-mer frequency, TF over GST control)
HSF1
  binding signal: 1.3 fold enrichment (6-mer frequency, TF over GST control)
SPIC
  binding signal: 1.22 fold enrichment (6-mer frequency, TF over GST control)
ELF4
  binding signal: 1.27 fold enrichment (6-mer frequency, TF over GST control)
ELK4
  binding signal: 1.5 fold enrichment (6-mer frequency, TF over GST control)
ETV2
  binding signal: 1.3 fold enrichment (6-mer frequency, TF over GST control)
ELF3
  binding signal: 1.31 fold enrichment (6-mer frequency, TF over GST control)
CRX
  binding signal: 1.32 fold enrichment (6-mer frequency, TF over GST control)
ETV1
  binding signal: 1.41 fold enrichment (6-mer frequency, TF over GST control)
ERF
  binding signal: 1.27 fold enrichment (6-mer frequency, TF over GST control)
ETV3L
  binding signal: 1.23 fold enrichment (6-mer frequency, TF over GST control)
ETS2
  binding signal: 1.24 fold enrichment (6-mer frequency, TF over GST control)
SPDEF
  binding signal: 1.13 fold enrichment (6-mer frequency, TF over GST control)
ETV7
  binding signal: 1.15 fold enrichment (6-mer frequency, TF over GST control)
ELF5
  binding signal: 1.33 fold enrichment (6-mer frequency, TF over GST control)
ETV3
  binding signal: 1.22 fold enrichment (6-mer frequency, TF over GST control)
ETV6
  binding signal: 1.32 fold enrichment (6-mer frequency, TF over GST control)
